# Measurements taken from ChEMBL document CHEMBL1157539, “Thousands of chemical starting points for antimalarial lead identification” (Nature, 2010).
# System: HepG2
# Assay: GSK_TCMDC: Percent inhibition of human HepG2 cell line. Test compounds present at 10uM.
# Assay type: functional
row,SMILES,Inhibition [%]
1,CC(C)(C)c1ccc(CNC(=O)c2ccc(-c3nc4cc(C(C)(C)C)ccc4[nH]3)cc2)cc1,21
2,Cl.c1cc2[nH]c(CCCCCc3nc4cc(C5=N[C@@H]6CCCC[C@@H]6N5)ccc4[nH]3)nc2cc1C1=N[C@@H]2CCCC[C@@H]2N1,8
3,CC1CN(c2cccc3c2nc(-c2cncc(C#N)c2)n3CCNCc2ccccc2)CC(C)O1.O=C(O)C(F)(F)F (stereo not given),0
4,Cc1cc(N[C@@H](CC(C)C)C(=O)NCc2cccs2)nc(NCCc2ccccc2)n1.O=C(O)C(F)(F)F,1
5,CC(C)NCc1cccc(-c2cccc(NC(=O)c3cccc(C#N)c3)c2)c1.O=C(O)C(F)(F)F,12
6,CCn1c(-c2nonc2N)nc2c(-c3cccc(NC(=O)Nc4cccc(OC)c4)c3)ncc(OCCCN)c21.O=C(O)C(F)(F)F,1
7,Cc1nnsc1C(=O)Nc1cccc(-c2ccc(-c3nc4ccccc4[nH]3)s2)c1,55
8,Cc1cc(OCc2ccncc2)cc2c1C(=O)CC(C)(C)O2,0
9,CC(C)N1CCN(C(CN2CCN(CCCOc3cccc4ccccc34)CC2)c2ccc(F)cc2)CC1.Cl (stereo not given),54
10,CCC1CCCCN1S(=O)(=O)c1ccc(NC(=O)c2cc(C)on2)cc1 (stereo not given),0
11,Cc1cc(-c2cnc(N)c(-c3ccc(N4CCN(C)CC4)nc3)c2)cc(C)c1O,0
12,Fc1ccc2[nH]c(-c3cccc(-c4ccc(CN5CCN(c6cnccn6)CC5)cc4)c3)nc2c1.O=C(O)C(F)(F)F,19
13,CC(C)C[C@@H](C(=O)N[C@H](C(=O)Nc1nccs1)C(C)(C)C)[C@H](CCC(F)(F)F)N(O)C=O,11
14,Cc1[nH]c2ccccc2c1CC1CCN(CC2CCN(C(=O)/C=C/c3ccc(Cl)c(Cl)c3)CC2)CC1,34
15,Cc1cc(-c2ccc3c(c2)CCN(CCC2CCC(NC(=O)/C=C/c4cccc(F)c4)CC2)CC3)on1.Cl (stereo not given),23
16,O=C(Nc1ccc(Cl)cc1C(=O)Nc1ccncc1)c1ccc(Cl)cc1Cl,8
17,O=C(Nc1ccc(I)cc1)N1CCc2sccc2C1CN1CCCCC1 (stereo not given),33
18,CC1(C)N=C(N)N=C(N)C1c1ccc(Cl)cc1.Cl (stereo not given),16
19,CN1CCN(CC(=O)Nc2ccc(-c3ccc(-c4nc5ccccc5[nH]4)s3)cc2)CC1,12
20,O=C(CCOc1ccccc1)NCC1CCCO1 (stereo not given),0

row,SMILES,Inhibition [%]
1,COc1ccc(NC(=O)/C=C/c2ccccc2Cl)cc1OCCN1CCC(NCc2cccnc2)CC1,12
2,COc1cccc2cc(C(=O)N[C@@H](CC(C)C)C(=O)N[C@H](/C=N/NC(=O)c3ccccc3)Cc3c[nH]cn3)oc12,3
3,Cc1cc(CNCCCCCNCc2ccc(Cl)cc2)ccc1O,12
4,Cc1[nH]c(C)c(-c2ccc(OCc3ccc(F)cc3)cc2)c(=O)c1Br,16
5,CCCn1c(Sc2ccc(C#N)c([N+](=O)[O-])c2)nnc1-c1cc(OC)cc(OC)c1,24
6,Cl.O=c1cc(NCCCNCc2ccc(Cl)c(Cl)c2)[nH]c2ccc(Oc3ccccc3)cc12,1
7,COC(=O)c1cccc(N2CCN(CCCNC(=O)/C(=C/C=C/c3cc4cc(Cl)c(Cl)cc4[nH]3)OC)CC2)c1.Cl,38
8,COc1cccc2c1CCN(CCN1CCC(NC(=O)c3ccc(-c4cccc(Cl)c4Cl)cc3)CC1)C2,47
9,COc1cccc(NC(=O)Nc2ccc(Nc3nc(C)cc(N(C)C)n3)cc2)c1,14
10,O=C(/C=C/c1ccccc1Cl)Nc1ccc(Br)c(OCCN2CCN(CCN3CCOCC3)CC2)c1.O=C(O)C(=O)O,22
11,CCN(CC)c1ccc(C(c2ccc(N(CC)CC)cc2)c2cccc([N+](=O)[O-])c2)cc1,39
12,CCCc1cc(NCC)nc(Nc2ccc(F)cc2)n1,16
13,Clc1cccc(CNC2CCN(CC3CCCCC3)CC2)c1.O=C(O)C(F)(F)F,4
14,CCN(CCN(C)C)Cc1ccc(-c2ccc(NS(=O)(=O)c3cccc4cccnc34)cc2)cc1.O=C(O)C(F)(F)F,16
15,COc1cc(NC(=O)c2cccs2)c(C(=O)NCc2ccc(C)cc2)cc1OC,3
16,COc1cccc(C(=O)NCCc2cccc(Cl)c2)c1Oc1ccccc1,28
17,CCCC1N=C(N)N=C(N)N1c1ccccc1.Cl (stereo not given),0
18,CN(CCCN(C)c1cc(NC(=O)c2ccc(F)cc2)ccn1)Cc1cccc(O)c1.O=C(O)C(F)(F)F,2
19,CC(=O)O.Nc1nc(N)c2cc3ccc(OCc4ccccc4)cc3nc2n1,78
20,CCC(C(=O)Nc1ccccc1)n1nc(-c2ccc(C)c(S(=O)(=O)N3CCCCC3)c2)ccc1=O (stereo not given),0
